Assay outcomes: PubChem, several laboratories
PLC-gamma1 inh: PLC-gamma1 enzyme inhibitors, primary screen, biochemical, fluorescence, purified enzyme. 1-phosphatidylinositol 4,5-bisphosphate phosphodiesterase gamma-1 (Homo sapiens), P19174. fluorogenic substrate. inhibition, % at 12.2 µM. 370,000 compounds, 0.84% hits. AID 720700, 2013; in the data active = inhibition above about 9.5%
PLC-beta3 inh: human PLC-beta3 inhibitors, primary screen, biochemical, fluorescence. Purified PLC-beta3, fluorogenic substrate. inhibition, % at 12.2 µM. AID 720704, 2013. 370,000 compounds, 0.18% hits; in the data active = inhibition above about 11%;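 note: 0% = median of compound wells on plate and 100% = full blocker control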
FAS-TE inh: FAS thioesterase domain inhibitors, primary screen, biochemical, fluorescence intensity, uHTS; inhibition, % at 15 µM; 360,000 compounds, 0.67% hits; Fatty acid synthase (Homo sapiens), P49327; recombinant FAS-TE, OMFH fluorogenic substrate, fluorescence endpoint;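 active = compounds whose normalised, plate-corrected inhibition of enzyme fluorescence in the single-dose primary screen is 50% or more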;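 note: 0% = DMSO with enzyme and 100% = substrate without enzyme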
Cardio protect: cardioprotection against H2O2-induced cell death, primary screen, uHTS, H9c2 cells, ATPLite luminescence | AID 588492, 2011 | protection from H2O2 cell death, % at 20 µM | 360,000 compounds, 0.63% hits | H9c2 cardiomyocytes, H2O2 injury protection, 2 h;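 active = compounds giving at least 50% protection of heart cells from peroxide-induced death in the single-dose screen, raw or plate-pattern-corrected value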;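 note: 0% = DMSO wells with peroxide and 100% = DMSO wells without peroxide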
Starred values were filed as active, the others as inactive; i = inactive; · = not tested or not shown. Sampled rows, rich in hits. Any-hit rate of the full collection: about 2.2%.

SMILES	PLC-gamma1 inh	PLC-beta3 inh	FAS-TE inh	Cardio protect
CCN(CC)c1ccc2cc(C(C)=O)c(=O)oc2c1	-28	-31	-60	3
Cc1ccc(OCCn2c(CCNC(=O)c3ccc(F)cc3F)nc3ccccc32)cc1	9	7	·	·
CCCNC(=O)C(=O)Nc1ccc(N(C)C)cc1	11*	8	-10	1
Oc1c(Cl)cc(Cl)cc1/C=N/c1nc(-c2ccc(Cl)cc2)cs1	·	·	11	12
COc1ccc(-c2cc(C(=O)N(C)Cc3nc4ccccc4c(=O)[nH]3)c3ccccc3n2)cc1OC	-214	-312	3	66*
O=C(CCCN1C(=O)/C(=C\c2cccs2)SC1=S)Nc1ccc(O)cc1C(=O)O	-1	-6	-8	-1
COc1ccccc1NC(=O)c1cc(-c2cc(OC)c(OC)c(OC)c2)nc2ccccc12	-4	-11	19	66*
COc1ccc(-c2cc(C(=O)N(C)Cc3cccc(OC)c3OC)c3ccccc3n2)cc1OC	-436	i	12	29
CCOc1ccnc2c1c(=O)n(Cc1cc(OC)cc(OC)c1)c(=O)n2C	0	-6	10	14
O=C(CNC(=O)c1ccc(Br)o1)NC1CCCCCC1	6	6	-2	-2
Cc1ccc(Oc2ccc(C(=O)NC3CCSC3=O)cn2)cc1 (stereo unspecified)	3	3	-8	1
O=C(Nc1cccc(Cl)c1)OC1CCC12CCC(c1ccccc1)CC2 (stereo unspecified)	-1	-1	·	·
COc1ccc(CN=Cc2c(O)[nH]c3ccccc23)cc1	10.0*	5	-2	8
COc1cccc(CNCc2ccc(OC)c3ccccc23)c1OC	5	-3	0	-12
C[C@H]1[C@H](NC(=O)c2ccc(Cl)c(C(F)(F)F)c2)CC[C@@]23CCCN2C(=O)CCC[C@@H]13	0	4	·	·
Cc1ccc(C(=O)CCC(=O)NC2=NCCS2)cc1	1	-15	-17	-5
CC1(C(=O)Nc2ccc3[nH]ncc3c2)CCN1C(=O)CC(c1ccccc1)c1ccccc1 (stereo unspecified)	-1	2	9	1
C=CCN(Cc1ccc(Br)s1)C(=O)c1ccc(OCc2c(C)noc2C)cc1	3	5	26	-11
C=CCN1C(=O)c2ccccc2NC1c1cc(Br)cs1 (stereo unspecified)	-86	-115	1	-6
O=c1[nH]n(CC2COC3(CCCCC3)O2)c(=O)c2ccccc12 (stereo unspecified)	-1	-3	-5	52*
COc1cc2nc(CN(C)Cc3nc4ccccc4c(=O)[nH]3)[nH]c(=O)c2cc1OC	-60	-81	-4	55*
CCCCNc1c(-c2ccc(SC(C)CC)cc2)nc2cnccn12 (stereo unspecified)	·	·	55*	-10
O=C(NCCN1CCOCC1)c1cccs1	-2	1	-5	-8
COc1ccc(-c2cc(C(=O)NNC(=O)c3csc(N4CCOCC4)n3)c3ccccc3n2)cc1	i	i	8	52*
O=S(=O)(O)c1cc(O)ccc1O	1	-5	0	-3
SMILES	PLC-gamma1 inh	PLC-beta3 inh	FAS-TE inh	Cardio protect
Nc1cc(=O)[nH]c(SCC(=O)Nc2cc(S(=O)(=O)N3CCOCC3)ccc2Cl)n1	0	2	-4	-3
COc1ccccc1CN(Cc1nc2ccccc2c(=O)[nH]1)S(=O)(=O)c1ccc2ccccc2c1	-3	-5	41	58*
COc1ccc(-c2ccc3c(c2)S(=O)(=O)c2cccc(C(=O)N4CCN(c5ccccn5)CC4)c2C3=O)cc1OC	-43	-58	7	88*
Cc1ccc(S(=O)(=O)N2CCN(CCc3ccncc3)CC2)cc1	3	-1	-3	6
COc1cccc(-c2cnc3c(NC=O)cc(-c4ccc(O)c(OC)c4)cn23)c1	-23	-34	21	85*
NNC(=O)c1[nH]c2ccc([N+](=O)[O-])cc2c1-c1ccccc1	-1	-8	3	8
O=C(c1ccco1)N1CCN=C1SCc1c(F)cccc1Cl	0	-2	9	8
COc1ccc(Cn2cc(CN3[C@@H](C)COc4cc(Br)ccc4S3(=O)=O)nn2)cc1	-2	-1	·	·
C=CCN(CC=C)CC(O)Cn1c2ccccc2c2ccccc21 (stereo unspecified)	1	0	4	6
COCCOC(=O)N/C=C\c1nc2ccccc2c(=O)[nH]1	-3	-4	-13	65*
CCN(CC)S(=O)(=O)c1ccc(N2CCOCC2)c(NC(=O)c2cccc3ccccc23)c1	2	4	22	3
COc1ccc(OC)c(S(=O)(=O)N2CCCC(C(=O)N3CCN(Cc4ccccc4)CC3)C2)c1 (stereo unspecified)	4	1	·	·
COc1cc(-c2cc(C(=O)NCc3ccc(S(N)(=O)=O)cc3)c3ccccc3n2)cc(OC)c1OC	-138	-187	0	10
CCN(CC)S(=O)(=O)c1ccc(N2CCOCC2)c(NC(=O)c2cc(-c3ccccn3)nc3ccccc23)c1	0	-9	28	52*
COc1cc(-c2cc(C(=O)Nc3ccc(S(=O)(=O)NCc4ccco4)cc3)c3ccccc3n2)cc(OC)c1OC	-387	-457	26	61*
CCOCCCNC(=O)c1ccc2nc(-c3ccc(OC)c(OC)c3)c(-c3ccc(OC)c(OC)c3)nc2c1	-236	-325	-7	50*
O=C1NC(=O)c2cc([N+](=O)[O-])cc3cccc1c23	-24	-38	-9	55*
COc1ccc(-c2cc(C(=O)Nc3ccccc3N3CCOCC3)c3ccccc3n2)cc1OC	-27	-44	41	62*
CCN(CC)c1ccc2cc(-c3nnc(-c4ccncc4)o3)c(=O)oc2c1	-84	-136	-168	65*
COc1cccc(Nc2nc3ccccc3n3cnnc23)c1	-70	-87	2	86*
CC1(C)CC2C1CCC1(O)CC2(C)CCC1N(O)c1ccc(C(=O)NCCO)cn1 (stereo unspecified)	1	-4	-2	51*
O=C(C1CC1)N1CCc2cc(Br)c(S(=O)(=O)N3CCCCCC3)cc21	5	7	37	6
COc1ccc(-c2ccc3c(c2)S(=O)(=O)c2cccc(C(=O)N4CCN(C5CCCCC5)CC4)c2C3=O)cc1OC	-191	-304	-18	35
CC(C)(C)c1ccc(-c2nnc(SCC(=O)Nc3ccccc3-c3ccccc3)n2Cc2ccco2)cc1	0	1	·	·
COc1cc(-c2cc(NC=O)c3ncc(-c4ccc(C(C)=O)cc4)n3c2)ccc1O	-60	-85	9	83*
COc1cc(-c2cc(C(=O)NCc3ccco3)c3ccccc3n2)cc(OC)c1OC	-92	-128	5	59*
Oc1c(Cl)cc(Cl)cc1/C=N/c1nccs1	-12	-14	-3	61*
COc1cc(-c2cc(C(=O)N3CCN(c4ccccn4)CC3)c3ccccc3n2)cc(OC)c1OC	-122	-180	16	65*
